# Records with an inconclusive call do not appear. A number with no mark means an inactive call. The call rests on the fitted dose curve; in most records, active means well fitted inhibition curve with a large enough effect; inconclusive means small, poorly fitted or top-dose-only effect; inactive means no such curve, though single readings can be large or run the other way.
# System: Zika virus NS2B-NS3 protease (unlinked complex)
# Assay: Primary screen GU Rhodamine qHTS for Zika virus inhibitors: Unlinked NS2B-NS3 protease assay (AID 1347159); further: nearly all actives have a fitted effect of over 60% in size
# Conditions: Recombinant ZIKV NS2B-NS3 protease, Rhodamine110 substrate fluorescence; series mostly up to 107 µM; activity change, negative = inhibition: at the top concentration
# Procedure, shortened: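 Percent inhibition derives from the 15-min fluorescence change (ex 480, em 540 nm), normalized to no-enzyme and no-inhibitor wells. Reactions contained 25 nM NS2B-NS3 complex and 1.5 microM substrate in 10 mM Tris-HCl pH 8.0.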
# On the % scale 0 is the no-effect control and ±100 the full control effect.
row,SMILES,"activity change, negative = inhibition"
1,Cc1cccc(S(=O)(=O)N2CCC[C@@H]2CCN2CCC(C)CC2)c1,13.9%
2,O=[N+]([O-])c1cn2c(n1)OCC(OCc1ccc(OC(F)(F)F)cc1)C2 (stereo unspecified),-25.4%
3,CCC1C(=O)N(C)c2cnc(Nc3ccc(C(=O)NC4CCC(N5CCN(CC6CC6)CC5)CC4)cc3OC)nc2N1C(C)C (stereo unspecified),42%
4,NC1(C(=O)NC(CCO)c2ccc(Cl)cc2)CCN(c2ncnc3[nH]ccc23)CC1 (stereo unspecified),76.3%
5,CCNC(=O)C1OC(n2cnc3c(N)nc(NCCc4ccc(CCC(=O)O)cc4)nc32)C(O)C1O (stereo unspecified),9.83%
6,CCc1ccc(Cc2ccc3c(c2)[C@]2(OC3)O[C@H](CO)[C@@H](O)[C@H](O)[C@H]2O)cc1,35.3%
7,Nc1ccc(-c2cccc3c(=O)cc(N4CCOCC4)oc23)cc1,-0.649%
8,COc1nc2sc(C(=O)NC3CC3)c(N)c2c(C)c1Cl,14.1%
9,CC1(C)CCC2(C(=O)OC3OC(CO)C(O)C(O)C3O)CCC3(C)C(=CCC4C5(C)CCC(OC6OC(C(=O)O)C(OC7OC(CO)C(O)C(O)C7O)C(OC7OC(CO)C(O)C(O)C7O)C6O)C(C)(C)C5CCC43C)C2C1 (stereo unspecified),-14% [at 32.5 µM]
10,OC[C@H]1O[C@@H](O[C@H]2[C@H](OCc3ccccc3)O[C@H](CO[C@@H]3OC[C@@H](O)[C@H](O)[C@H]3O)[C@@H](O)[C@@H]2O)[C@H](O)[C@@H](O)[C@@H]1O,-10.1% [at 57.1 µM]
11,CNC12CC3C[C@@](C)(C1)C[C@](C)(C3)C2,12.3%
12,CC(O)/C=C/C1C(C)C(O[C@@H]2O[C@H](CO)[C@@H](O)[C@H](O)[C@H]2O)C(O)CC1(C)C (stereo partly specified),-10.9%
13,C[C@@H]1C[C@@H]([C@@H](O)C(C)(C)O)O[C@H]2C[C@@]3(C)C(=C12)C[C@H](O)[C@H]1[C@@]2(C)CCC(=O)C(C)(C)C2CC[C@@]13C (stereo partly specified),9.47% [at 57.1 µM]
14,Cc1ccc(-c2ccc3ncc4c(c3n2)n(C2CCN(C(=O)[C@H](C)O)CC2)c(=O)n4C)cn1,-7.16%
15,O=C(c1cn(Cc2cncn2Cc2ccc(Br)cc2)cc1-c1cccc2ccccc12)N1CCOCC1,17.1%
16,COc1ccc(CNC(=O)c2cc(-c3cncc(C)c3)ncc2-c2nccs2)nc1OC,10.3%

row,SMILES,"activity change, negative = inhibition"
1,Cc1cccc(Oc2cnc(=O)[nH]c2)c1,3.69%
2,CCCC(=O)C1CCN(c2ncnc3c2CN(C(=O)c2ccc(-c4ccccc4)cc2)CC3)CC1,-9.76%
3,C[C@@H]1CN(Cc2ccccc2)C[C@H]1c1nc2c(cnn2C2CCOCC2)c(=O)[nH]1,4.39%
4,C[C@@H]1CC[C@]2(C(=O)O[C@@H]3O[C@H](CO)[C@@H](O)[C@H](O)[C@H]3O)CC[C@]3(C)C(=CCC4[C@@]5(C)C[C@@H](O)[C@H](O)[C@](C)(C(=O)O)C5CC[C@]43C)[C@@H]2[C@]1(C)O (stereo partly specified),10.1% [at 32.5 µM]
5,COC(=O)c1ccnc(-c2cc(C(=O)NCCc3ccccc3)ccn2)c1,27.7%
6,CC(=O)O[C@@H](CO[C@@H]1O[C@H](CO)[C@H](O)[C@H](O)[C@H]1O)[C@]1(C)C=C2CC[C@@H]3C(C)(C)[C@@H](O)CC[C@@]3(C)[C@@H]2CC1,20.6% [at 57.1 µM]
7,CCn1cc(NC(=S)Nc2cc(Cl)ccc2OC)c(C(N)=O)n1,-13%
8,O=C(O)CC(=O)OC[C@H]1O[C@@H](Oc2ccc3c(c2)OC[C@H]2c4cc5c(cc4O[C@@H]32)OCO5)[C@H](O)[C@@H](O)[C@@H]1O,14.1% [at 57.1 µM]
9,CC1=C2C[C@H]3O[C@@]3(C)CCC3O[C@@]3(C)C[C@@]2(O)OC1=O (stereo partly specified),2.7%
10,CCC(=O)O[C@H]1C(C)(C)[C@H]([C@@H](O)C(=O)OC)[C@]2(C)C(=O)[C@@]1(O)[C@H]1O[C@]13C1CC(=O)O[C@@H](c4ccoc4)[C@]1(C)CCC32 (stereo partly specified),14.1% [at 32.5 µM]
11,CC1=CC(=O)C(=C(C)C)CC2C1CCC2(C)O (stereo unspecified),7.64%
12,CC(C)[C@@](C)(O)[C@@H]1CN(c2nc(-c3[nH]nc4ncccc34)c(F)cc2Cl)CCN1,142%
13,CC(CO)C1CCC2(C)CC3C(CO)CC(O)C3C(C)(O)C/C=C/12 (stereo unspecified),2.77%
14,C=C[C@H]1[C@H](O[C@@H]2O[C@H](CO)[C@@H](O)[C@H](O)[C@H]2O)OC=C(C(=O)OC)[C@H]1CC(=O)O,5.95%
15,CC(O)/C=C/C1(O)C2(C)COC1(C)CC(O)C2 (stereo unspecified),7.65%

# Reference: PubChem BioAssay (NCATS)
